Experimental data reported in the supplement of paper PMC10338343.
± gives the standard deviation.

Columns and labels:
[1] = system: MILI (PIWIL2) piRISC loaded with L1MC piRNA (26 nt); test: pre-steady-state target cleavage rate (min^-1); guide: L1MC piRNA 5'p-UAACUAAAUACUAUGCAAGCUGUAGG; higher = faster piRNA-guided slicing of the target
Procedure, shortened: (§1)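 Active affinity-purified piRISC (1 nM) loaded with one synthetic guide was mixed with a transcribed, DNA-blocked target RNA library (0.1 nM), with or without 500 nM GTSF1 partner protein, in HEPES–potassium acetate buffer at 33 °C for 0–8 or 0–960 min. Uncleaved targets were sequenced, normalised to depth and to weakly complementary targets, and pooled across three trials, with k3 capped at 0.0001 min^-1. The pre-steady-state cleavage rate was determined with a burst-and-steady-state fit.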

[2] = system: EfPiwi piRISC loaded with L1MC piRNA (26 nt); test: pre-steady-state target cleavage rate (min^-1); auxiliary factor: 500 nM Ephydatia muelleri Gtsf1; guide: L1MC piRNA 5'p-UAACUAAAUACUAUGCAAGCUGUAGG; MIWI and MILI are mouse PIWI proteins and EfPiwi is from a freshwater sponge; tags in brackets are library labels; higher = faster piRNA-guided slicing of the target
Procedure, shortened: as §1

[3] = auxiliary factor: 500 nM mouse GTSF1
[4] = auxiliary factor: none (no GTSF1)

Row | Sequence | pre-steady-state target cleavage rate [1, 3] | pre-steady-state target cleavage rate [1, 4] | pre-steady-state target cleavage rate [2]
1 | UCCUGGUACACCAUGCAUAGUAUUUAGUUA | 0.176 ± 0.033 | 0.0052 ± 0.0033 | 0.00335 ± 0.0031
2 | UCCUGGAUGAGCUAUGCAUAGUAUUUAGUUA | 0.202 ± 0.013 | 0.0126 ± 0.0025 | 0.0256 ± 0.0076
3 | UCCUGGAUGUCGUAUGCAUAGUAUUUAGUUA | 0.0833 ± 0.012 | 0.00487 ± 0.0028 | 0.00476 ± 0.0027
4 | UCCUGGAUCAGCUUGGAUAGUAUUUAGUAA | 0.166 ± 0.019 | 0.00324 ± 0.0026 | 0.00463 ± 0.0023
5 | UCCUCCUACACGUUGCAUAGUAUUUAGUAA | 0.163 ± 0.022 | 0.00299 ± 0.0029 | 0.00566 ± 0.0027
6 | UCCUGCUACACCUUGCUUAGUAUUUAGUUA | 0.2 ± 0.017 | 0.00572 ± 0.0028 | 0.00903 ± 0.0035
7 | UCCUGGAUGUCCUUGCAUAGUUUUUAGUUA | 0.0125 ± 0.0057 | 0.00594 ± 0.0021 | 0.00455 ± 0.003
8 | UCCUGGUUCAGCUUGCAUAGUAUUUAGUAA | 0.144 ± 0.028 | 0.00573 ± 0.0029 | 0.00696 ± 0.0035
9 | UCCUGCUAGAGCAUGCAUAGUAUUUAGUUA | 0.226 ± 0.018 | 0.00708 ± 0.0024 | 0.00618 ± 0.0015
10 | UCCUGCUACAGCUUGCUAGUAUUUAGUUA | 0.0195 ± 0.0079 | 0.00519 ± 0.002 | 0.00473 ± 0.0031
11 | UCCUGGUAGACCUUGCAUAGUAUUUAGUUA | 0.221 ± 0.022 | 0.00488 ± 0.0036 | 0.0182 ± 0.0065
12 | UCCUCCUACAGCUUGCAUAGUAUUUAGUA | 0.177 ± 0.021 | 0.00474 ± 0.0025 | 0.00701 ± 0.0026
13 | UCCUGGAACCAGCUUGCAUAGUAUUUAGUUA | 0.365 ± 0.032 | 0.00736 ± 0.0021 | 0.0336 ± 0.0098
14 | UCCUGGUACAGCUUGCAUAGUAUUUGGUUA | 0.205 ± 0.033 | 0.0142 ± 0.0043 | 0.00525 ± 0.002
15 | UCCUCCUACAGCUUGCAUAGUAUUUAGUUA [g2:g26:cont:t1A] | 0.344 ± 0.02 | 0.0103 ± 0.003 | 0.121 ± 0.034
16 | UCCUCCUACAGCAUUGCAUAGUAUUUAGUUA | 0.228 ± 0.014 | 0.00746 ± 0.0025 | 0.0213 ± 0.0068
17 | UCCUCCUACAGCUUGCGUAGUAUUUAGUUA | 0.28 ± 0.015 | 0.0113 ± 0.003 | 0.031 ± 0.011
18 | UCCUCCUACAGCUUGCAAAGUAUAUAGUUA | 0.115 ± 0.015 | 0.00276 ± 0.0025 | 0.008 ± 0.0043
19 | UCCUCGUACAGCUUGCAUAGUAUUUAGUUA | 0.32 ± 0.015 | 0.0108 ± 0.0022 | 0.163 ± 0.036
20 | UCCUGGUAGAGCUUGCUUAGUAUUUAGUUA | 0.226 ± 0.012 | 0.00793 ± 0.0029 | 0.00885 ± 0.0045
21 | UCCUCCUACAGCUUGCAUAGUAUUUAGUAUA | 0.258 ± 0.028 | 0.00757 ± 0.0027 | 0.00856 ± 0.0035
22 | UCCUGGAUCACGUUGCAUAGUAUUUAGAAA | 0.128 ± 0.022 | 0.00275 ± 0.0027 | 0.00652 ± 0.0044
23 | UCCUGGUACUGCUAGCAUAGUAUUUAGUUA | 0.174 ± 0.02 | 0.0113 ± 0.003 | 0.00467 ± 0.0022
24 | UCCUGGAACAGCUUGCAUAGUAUUUAGUUUA | 0.321 ± 0.018 | 0.00981 ± 0.003 | 0.0245 ± 0.0071
25 | UCCUGGUACCAGCUUGCAUAGUAUUUAGUUA | 0.276 ± 0.043 | 0.00866 ± 0.0047 | 0.0109 ± 0.0044
26 | UCCUGGUACAUGCUUGCAUAGUAUUUAGUUA | 0.131 ± 0.018 | 0.00627 ± 0.0036 | 0.0077 ± 0.0034

Row | Sequence | pre-steady-state target cleavage rate [1, 3] | pre-steady-state target cleavage rate [1, 4] | pre-steady-state target cleavage rate [2]
27 | UCCUCCUACAGCUUGCAUAGUAAUUAGUUA | 0.275 ± 0.022 | 0.00666 ± 0.0023 | 0.0117 ± 0.0045
28 | UCCUCCUACAGCUUGCAUAGUACUUUAGUUA | 0.216 ± 0.017 | 0.00628 ± 0.0027 | 0.0115 ± 0.0051
29 | UCCUCCUACAGCAACCAUAGUAUUUAGUUA | 0.21 ± 0.022 | 0.00404 ± 0.002 | 0.00322 ± 0.0025
30 | UCCUCCUACAGCUUGCAUUGUAUUUUGUUA | 0.0994 ± 0.015 | 0.00327 ± 0.0022 | 0.00442 ± 0.0027
31 | UCCUGCUUCAGCUUGCAUAGUAUAUAGUUA | 0.277 ± 0.025 | 0.00438 ± 0.002 | 0.00887 ± 0.0035
32 | UCCUCCUUCAGCUUGCAUAGUAAUUAGUUA | 0.211 ± 0.021 | 0.00503 ± 0.002 | 0.0731 ± 0.025
33 | UCCUGCAACAGCUUGCAUAGUAAUUAGUUA | 0.34 ± 0.025 | 0.00709 ± 0.0027 | 0.00951 ± 0.0021
34 | UCCUGGAUCAGCUUGCAUAGUAUUUAGUCA | 0.285 ± 0.019 | 0.0107 ± 0.0027 | 0.0102 ± 0.0044
35 | UCCUGGAUGAGCUUGCAUAGUAUCUAGUUA | 0.131 ± 0.019 | 0.00451 ± 0.0026 | 0.00844 ± 0.003
36 | UCCUGGAUCAGCUUGCAUAGUAUUUAGUGA | 0.237 ± 0.021 | 0.006 ± 0.0028 | 0.0182 ± 0.0068
37 | UCCUGCUACAGCUUGCAUAGUAUUAGUUA | 0.222 ± 0.026 | 0.0027 ± 0.0027 | 0.00404 ± 0.0022
38 | UCCUGGAAAGCUUGCAUAGUAUUUAGUUA | 0.276 ± 0.016 | 0.00624 ± 0.0022 | 0.035 ± 0.0098
39 | UCCUGGAUGAAGCUUGCAUAGUAUUUAGUUA | 0.224 ± 0.02 | 0.0106 ± 0.0031 | 0.0366 ± 0.0082
40 | UCCUGGAACAGUCUUGCAUAGUAUUUAGUUA | 0.26 ± 0.018 | 0.00993 ± 0.0026 | 0.00822 ± 0.0027
41 | UCCUGGUAGAGCUUGCAUAGUUUUUAGUUA | 0.0231 ± 0.005 | 0.00498 ± 0.0023 | 0.0049 ± 0.0026
42 | UCCUGGAACAGCUUGCAUAGUAUUAAGUUA | 0.212 ± 0.024 | 0.00457 ± 0.0019 | 0.00549 ± 0.0022
43 | UCCUGCUACAGCUACCAUAGUAUUUAGUUA | 0.233 ± 0.032 | 0.0038 ± 0.0024 | 0.00308 ± 0.0021
44 | UCCUGGAUCAGCUUGCAUAGUAUUUUGUUA | 0.144 ± 0.019 | 0.00819 ± 0.0028 | 0.0125 ± 0.0042
45 | UCCUGGAUGUGCUAUGCAUAGUAUUUAGUUA | 0.141 ± 0.018 | 0.0069 ± 0.0024 | 0.0103 ± 0.0036
46 | UCCUGGAUGGGCUUGCAUAGUAUUUAGUUA | 0.17 ± 0.021 | 0.0171 ± 0.0035 | 0.0238 ± 0.0063
47 | UCCUCCUACAGCUUGACAUAGUAUUUAGUUA | 0.267 ± 0.018 | 0.00554 ± 0.0024 | 0.016 ± 0.0056
48 | UCCUGGAUGAGCUAGCAUUGUAUUUAGUUA | 0.0518 ± 0.0092 | 0.00446 ± 0.0025 | 0.00519 ± 0.0032
49 | UCCUGCUACACGCUUGCAUAGUAUUUAGUUA | 0.218 ± 0.032 | 0.00682 ± 0.0029 | 0.00609 ± 0.0019
50 | UCCUGGAACAGCUGGCAUAGUAUUUAGUUA | 0.17 ± 0.012 | 0.00801 ± 0.003 | 0.00699 ± 0.0026
51 | UCCUGGAACAGGAUGCAUAGUAUUUAGUUA | 0.285 ± 0.016 | 0.0116 ± 0.0027 | 0.00753 ± 0.0018
52 | UCCUGGAACACGCUUGCAUAGUAUUUAGUUA | 0.249 ± 0.025 | 0.0151 ± 0.0044 | 0.0331 ± 0.011
